PMC7862700, “An all-to-all approach to the identification of sequence-specific readers for epigenetic DNA modifications on cytosine”

Columns and labels:
Assay in all cases: DAPPL (digital affinity profiling via proximity ligation, sequencing); 10 mM Tris-HCl pH 7.5, 50 mM NaCl, 1 mM DTT, 4% glycerol, room temperature, 30 min; GST-TFs on glutathione beads, 16-mer random dsDNA library, 0.1% formaldehyde crosslink after washing; high values mean tight binding
FLI1 = molecular target: T1, FLI1 (Homo sapiens, UniProt Q01543 1-452); details: protein: recombinant; tags: N-terminal GST; dsDNA, one strand shown
T1 sequence: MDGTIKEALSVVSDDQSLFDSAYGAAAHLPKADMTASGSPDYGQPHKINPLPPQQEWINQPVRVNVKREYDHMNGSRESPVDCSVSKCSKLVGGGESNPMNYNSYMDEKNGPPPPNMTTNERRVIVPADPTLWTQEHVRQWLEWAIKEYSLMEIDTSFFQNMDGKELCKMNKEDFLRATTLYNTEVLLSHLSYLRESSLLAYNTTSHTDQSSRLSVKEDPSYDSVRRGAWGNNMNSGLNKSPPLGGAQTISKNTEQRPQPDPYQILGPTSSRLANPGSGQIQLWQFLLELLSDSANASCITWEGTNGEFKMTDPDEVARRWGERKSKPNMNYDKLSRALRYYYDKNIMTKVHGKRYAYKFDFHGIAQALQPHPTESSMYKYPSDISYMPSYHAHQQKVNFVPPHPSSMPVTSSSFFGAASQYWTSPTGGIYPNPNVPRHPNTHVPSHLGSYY
Summary of the method: (§1)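 A tag-only sample was pooled with DNA-barcoded human transcription factors that had been expressed in yeast as GST fusions and captured on glutathione beads. The pools were incubated for 30 min at room temperature with 200 nmole of a random double-stranded 16-mer DNA library in Tris/NaCl/DTT/glycerol buffer, then washed, crosslinked with 0.1% formaldehyde, proximity-ligated (BsaI/T4 ligase, 1 h, 37 °C), PCR-amplified and sequenced on an Illumina NextSeq500. Binding signal is each hexamer's read frequency for a factor divided by its frequency for the tag-only sample.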

ELK1 = molecular target: T2, ELK1 (Homo sapiens, UniProt P19419 1-428); details: protein: recombinant; tags: N-terminal GST; dsDNA, one strand shown
T2 sequence: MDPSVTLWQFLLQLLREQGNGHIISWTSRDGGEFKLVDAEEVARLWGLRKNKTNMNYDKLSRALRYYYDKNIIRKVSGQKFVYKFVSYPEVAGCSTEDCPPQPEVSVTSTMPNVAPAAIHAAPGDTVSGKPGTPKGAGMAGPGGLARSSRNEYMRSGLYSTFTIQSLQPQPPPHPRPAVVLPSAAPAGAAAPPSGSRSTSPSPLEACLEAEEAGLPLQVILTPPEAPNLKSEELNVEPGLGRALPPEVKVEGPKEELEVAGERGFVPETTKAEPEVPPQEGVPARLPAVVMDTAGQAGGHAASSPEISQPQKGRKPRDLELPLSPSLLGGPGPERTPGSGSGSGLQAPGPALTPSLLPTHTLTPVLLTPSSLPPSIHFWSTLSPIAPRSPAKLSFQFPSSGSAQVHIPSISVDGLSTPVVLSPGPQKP
Summary of the method: as §1

GABPA = molecular target: T3, GABPA (Homo sapiens, UniProt Q06546 1-454); details: protein: recombinant; tags: N-terminal GST; dsDNA, one strand shown
T3 sequence: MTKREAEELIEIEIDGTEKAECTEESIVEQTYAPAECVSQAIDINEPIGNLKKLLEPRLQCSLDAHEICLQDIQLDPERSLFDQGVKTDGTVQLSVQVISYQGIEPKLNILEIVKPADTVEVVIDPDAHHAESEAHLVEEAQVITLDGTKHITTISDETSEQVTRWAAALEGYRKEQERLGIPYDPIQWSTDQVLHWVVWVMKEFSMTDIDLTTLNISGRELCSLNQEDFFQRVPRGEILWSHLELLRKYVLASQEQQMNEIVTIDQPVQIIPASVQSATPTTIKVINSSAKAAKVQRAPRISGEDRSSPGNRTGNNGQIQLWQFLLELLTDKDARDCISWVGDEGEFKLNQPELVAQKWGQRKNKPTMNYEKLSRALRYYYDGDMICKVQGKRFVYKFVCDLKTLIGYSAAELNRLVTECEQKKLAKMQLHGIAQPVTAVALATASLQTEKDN
Summary of the method: as §1

ERG = molecular target: T4, ERG (Homo sapiens, UniProt P11308 1-479); details: protein: recombinant; tags: N-terminal GST; dsDNA, one strand shown
T4 sequence: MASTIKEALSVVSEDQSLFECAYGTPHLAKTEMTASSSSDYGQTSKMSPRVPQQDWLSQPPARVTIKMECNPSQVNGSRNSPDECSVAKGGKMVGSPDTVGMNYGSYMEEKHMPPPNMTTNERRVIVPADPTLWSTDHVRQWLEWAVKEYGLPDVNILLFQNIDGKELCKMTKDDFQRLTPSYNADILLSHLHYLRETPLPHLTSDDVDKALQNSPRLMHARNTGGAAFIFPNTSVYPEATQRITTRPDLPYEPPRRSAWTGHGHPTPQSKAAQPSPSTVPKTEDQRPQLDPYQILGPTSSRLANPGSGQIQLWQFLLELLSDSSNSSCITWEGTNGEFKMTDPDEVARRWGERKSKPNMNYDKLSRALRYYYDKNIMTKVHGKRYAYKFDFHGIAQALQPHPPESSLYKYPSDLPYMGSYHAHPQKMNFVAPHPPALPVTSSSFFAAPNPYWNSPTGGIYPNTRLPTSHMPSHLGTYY
Summary of the method: as §1

ELF1 = ELF1 (Homo sapiens, UniProt P32519 1-619); details: protein: recombinant; tags: N-terminal GST; dsDNA, one strand shown
ELF1, sequence (P32519 whole entry): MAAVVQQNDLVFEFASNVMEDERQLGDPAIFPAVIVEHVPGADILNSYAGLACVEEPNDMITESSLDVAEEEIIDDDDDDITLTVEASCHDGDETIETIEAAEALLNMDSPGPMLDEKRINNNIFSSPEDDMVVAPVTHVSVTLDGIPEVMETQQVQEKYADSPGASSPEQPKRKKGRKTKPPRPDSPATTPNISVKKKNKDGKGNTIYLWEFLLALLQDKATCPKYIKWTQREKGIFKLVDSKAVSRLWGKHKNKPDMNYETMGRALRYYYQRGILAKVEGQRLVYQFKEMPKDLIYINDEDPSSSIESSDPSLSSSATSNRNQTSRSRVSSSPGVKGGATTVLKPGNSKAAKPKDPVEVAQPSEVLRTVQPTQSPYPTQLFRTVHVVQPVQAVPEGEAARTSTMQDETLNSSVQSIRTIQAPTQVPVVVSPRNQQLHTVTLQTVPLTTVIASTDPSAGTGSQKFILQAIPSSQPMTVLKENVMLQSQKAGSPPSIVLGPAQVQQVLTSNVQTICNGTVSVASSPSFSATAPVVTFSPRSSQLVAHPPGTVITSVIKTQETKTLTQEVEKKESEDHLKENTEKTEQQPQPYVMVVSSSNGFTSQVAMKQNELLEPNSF
Summary of the method: as §1

EHF = molecular target: T5, EHF (Homo sapiens, UniProt Q9NZC4 1-300); details: protein: recombinant; tags: N-terminal GST; dsDNA, one strand shown
T5 sequence: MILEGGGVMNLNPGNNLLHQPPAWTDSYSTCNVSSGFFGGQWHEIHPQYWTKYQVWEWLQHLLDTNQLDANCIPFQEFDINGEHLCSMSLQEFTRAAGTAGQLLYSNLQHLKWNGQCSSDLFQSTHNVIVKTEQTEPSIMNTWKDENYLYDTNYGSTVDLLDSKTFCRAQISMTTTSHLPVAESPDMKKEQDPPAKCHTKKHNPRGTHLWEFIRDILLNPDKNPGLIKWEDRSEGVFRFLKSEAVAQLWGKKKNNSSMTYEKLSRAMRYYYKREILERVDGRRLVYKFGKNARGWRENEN
Summary of the method: as §1

SPI1 = SPI1 (Homo sapiens, UniProt P17947 1-270); details: protein: recombinant; tags: N-terminal GST; dsDNA, one strand shown
Summary of the method: as §1

SPIB = SPIB (Homo sapiens, UniProt Q01892 1-262); details: protein: recombinant; tags: N-terminal GST; dsDNA, one strand shown
SPIB, sequence (Q01892 whole entry): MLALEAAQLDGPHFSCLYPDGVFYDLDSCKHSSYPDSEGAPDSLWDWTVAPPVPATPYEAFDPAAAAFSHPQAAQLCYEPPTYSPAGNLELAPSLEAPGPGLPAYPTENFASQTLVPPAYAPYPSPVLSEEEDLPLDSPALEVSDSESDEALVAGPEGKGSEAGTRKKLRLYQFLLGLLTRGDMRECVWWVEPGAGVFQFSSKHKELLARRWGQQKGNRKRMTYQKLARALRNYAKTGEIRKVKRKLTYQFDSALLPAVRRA
Summary of the method: as §1

ELK3 = molecular target: T6, ELK3 (Homo sapiens, UniProt P41970 1-407); details: protein: recombinant; tags: N-terminal GST; dsDNA, one strand shown
T6 sequence: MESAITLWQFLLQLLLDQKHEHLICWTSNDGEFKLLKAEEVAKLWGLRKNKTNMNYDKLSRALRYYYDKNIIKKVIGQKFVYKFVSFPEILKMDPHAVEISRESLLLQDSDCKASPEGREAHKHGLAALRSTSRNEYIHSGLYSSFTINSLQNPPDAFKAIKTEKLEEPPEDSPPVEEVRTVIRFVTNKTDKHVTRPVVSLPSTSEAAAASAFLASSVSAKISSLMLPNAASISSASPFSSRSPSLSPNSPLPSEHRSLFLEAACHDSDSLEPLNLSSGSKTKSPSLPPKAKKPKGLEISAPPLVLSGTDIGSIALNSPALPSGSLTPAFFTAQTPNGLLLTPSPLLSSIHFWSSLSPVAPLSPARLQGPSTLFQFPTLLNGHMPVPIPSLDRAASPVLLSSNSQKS
Summary of the method: as §1

FEV = molecular target: T7, FEV (Homo sapiens, UniProt Q99581 1-238); details: protein: recombinant; tags: N-terminal GST; dsDNA, one strand shown
T7 sequence: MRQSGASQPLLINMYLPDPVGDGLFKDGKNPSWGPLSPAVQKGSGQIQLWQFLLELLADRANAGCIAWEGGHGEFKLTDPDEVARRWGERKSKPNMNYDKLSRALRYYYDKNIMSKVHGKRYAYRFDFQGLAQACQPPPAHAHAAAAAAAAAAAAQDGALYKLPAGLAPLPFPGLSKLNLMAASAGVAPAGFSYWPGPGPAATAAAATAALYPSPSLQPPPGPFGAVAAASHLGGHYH
Summary of the method: as §1

ETV5 = ETV5 (Homo sapiens, UniProt P41161 1-510); details: protein: recombinant; tags: N-terminal GST; dsDNA, one strand shown
ETV5, sequence (P41161 whole entry): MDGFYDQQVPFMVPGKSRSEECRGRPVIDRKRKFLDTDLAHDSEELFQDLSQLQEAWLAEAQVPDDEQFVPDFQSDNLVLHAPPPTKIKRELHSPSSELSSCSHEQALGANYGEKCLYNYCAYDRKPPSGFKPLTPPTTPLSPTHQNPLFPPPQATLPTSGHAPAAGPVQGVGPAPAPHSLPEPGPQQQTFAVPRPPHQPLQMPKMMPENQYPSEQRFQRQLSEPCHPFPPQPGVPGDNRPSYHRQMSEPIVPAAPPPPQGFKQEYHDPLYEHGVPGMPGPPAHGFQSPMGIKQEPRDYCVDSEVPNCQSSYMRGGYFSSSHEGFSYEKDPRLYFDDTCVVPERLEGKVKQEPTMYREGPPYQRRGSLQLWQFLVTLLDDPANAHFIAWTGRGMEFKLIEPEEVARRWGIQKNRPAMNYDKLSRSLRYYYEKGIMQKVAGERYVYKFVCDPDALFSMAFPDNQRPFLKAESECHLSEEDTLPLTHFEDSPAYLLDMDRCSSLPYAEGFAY
Summary of the method: as §1

HSF1 = HSF1 (Homo sapiens, UniProt Q00613 1-529); details: protein: recombinant; tags: N-terminal GST; chain copies: 3; dsDNA, one strand shown
HSF1, sequence (Q00613 whole entry): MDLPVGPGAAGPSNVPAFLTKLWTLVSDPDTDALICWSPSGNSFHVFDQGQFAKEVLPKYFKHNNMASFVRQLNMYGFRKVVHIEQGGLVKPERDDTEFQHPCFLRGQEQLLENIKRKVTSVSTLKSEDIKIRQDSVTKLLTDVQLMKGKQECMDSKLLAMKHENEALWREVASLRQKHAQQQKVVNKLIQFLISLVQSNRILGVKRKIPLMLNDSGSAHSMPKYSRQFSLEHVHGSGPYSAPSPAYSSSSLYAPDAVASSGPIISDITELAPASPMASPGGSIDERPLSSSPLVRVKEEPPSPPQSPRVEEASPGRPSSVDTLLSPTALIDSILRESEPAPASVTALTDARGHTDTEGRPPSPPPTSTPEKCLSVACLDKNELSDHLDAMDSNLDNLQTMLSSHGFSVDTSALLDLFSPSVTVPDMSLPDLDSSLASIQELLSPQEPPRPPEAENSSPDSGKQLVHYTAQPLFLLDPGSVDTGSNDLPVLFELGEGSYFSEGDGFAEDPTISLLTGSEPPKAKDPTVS
Summary of the method: as §1

SPIC = molecular target: T8, SPIC (Homo sapiens, UniProt Q8N5J4 1-248); details: protein: recombinant; tags: N-terminal GST; dsDNA, one strand shown
T8 sequence: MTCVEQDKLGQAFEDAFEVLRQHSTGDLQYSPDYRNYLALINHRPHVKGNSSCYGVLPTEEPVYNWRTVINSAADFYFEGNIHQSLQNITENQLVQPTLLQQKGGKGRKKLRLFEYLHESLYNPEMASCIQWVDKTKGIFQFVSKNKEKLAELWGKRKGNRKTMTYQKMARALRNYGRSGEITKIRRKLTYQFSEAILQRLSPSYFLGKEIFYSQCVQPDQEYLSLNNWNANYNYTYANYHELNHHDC
Summary of the method: as §1

ELF4 = ELF4 (Homo sapiens, UniProt Q99607 1-663); details: protein: recombinant; tags: N-terminal GST; dsDNA, one strand shown
ELF4, sequence (Q99607 whole entry): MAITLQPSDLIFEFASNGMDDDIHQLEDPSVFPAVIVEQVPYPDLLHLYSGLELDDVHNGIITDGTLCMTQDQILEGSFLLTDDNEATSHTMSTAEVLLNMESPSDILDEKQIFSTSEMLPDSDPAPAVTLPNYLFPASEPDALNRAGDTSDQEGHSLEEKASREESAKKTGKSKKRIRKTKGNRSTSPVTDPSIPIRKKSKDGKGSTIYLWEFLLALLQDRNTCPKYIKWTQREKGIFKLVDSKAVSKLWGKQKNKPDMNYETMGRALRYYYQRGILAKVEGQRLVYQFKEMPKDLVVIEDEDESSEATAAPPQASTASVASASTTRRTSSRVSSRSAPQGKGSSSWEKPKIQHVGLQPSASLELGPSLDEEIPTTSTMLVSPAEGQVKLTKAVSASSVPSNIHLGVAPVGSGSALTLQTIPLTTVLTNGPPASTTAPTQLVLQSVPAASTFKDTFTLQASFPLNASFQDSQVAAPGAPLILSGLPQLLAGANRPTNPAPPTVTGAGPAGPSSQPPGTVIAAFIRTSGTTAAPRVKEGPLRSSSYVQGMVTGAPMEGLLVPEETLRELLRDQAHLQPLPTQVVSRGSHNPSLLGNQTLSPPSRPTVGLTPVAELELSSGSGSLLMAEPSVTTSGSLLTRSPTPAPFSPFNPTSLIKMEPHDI
Summary of the method: as §1

ETV2 = molecular target: T9, ETV2 (Homo sapiens, UniProt O00321 1-342); details: protein: recombinant; tags: N-terminal GST; dsDNA, one strand shown
T9 sequence: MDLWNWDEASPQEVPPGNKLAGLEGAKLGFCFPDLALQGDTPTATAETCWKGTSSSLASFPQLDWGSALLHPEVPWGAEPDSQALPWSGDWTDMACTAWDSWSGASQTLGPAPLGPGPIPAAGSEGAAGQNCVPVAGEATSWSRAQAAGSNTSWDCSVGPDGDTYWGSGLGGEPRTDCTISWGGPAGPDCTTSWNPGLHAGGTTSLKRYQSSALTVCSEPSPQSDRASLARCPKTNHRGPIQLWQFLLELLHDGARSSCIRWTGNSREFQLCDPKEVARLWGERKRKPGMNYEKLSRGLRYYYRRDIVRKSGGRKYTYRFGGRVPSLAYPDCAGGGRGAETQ
Summary of the method: as §1

ELF3 = molecular target: T10, ELF3 (Homo sapiens, UniProt P78545 1-371); details: protein: recombinant; tags: N-terminal GST; dsDNA, one strand shown
T10 sequence: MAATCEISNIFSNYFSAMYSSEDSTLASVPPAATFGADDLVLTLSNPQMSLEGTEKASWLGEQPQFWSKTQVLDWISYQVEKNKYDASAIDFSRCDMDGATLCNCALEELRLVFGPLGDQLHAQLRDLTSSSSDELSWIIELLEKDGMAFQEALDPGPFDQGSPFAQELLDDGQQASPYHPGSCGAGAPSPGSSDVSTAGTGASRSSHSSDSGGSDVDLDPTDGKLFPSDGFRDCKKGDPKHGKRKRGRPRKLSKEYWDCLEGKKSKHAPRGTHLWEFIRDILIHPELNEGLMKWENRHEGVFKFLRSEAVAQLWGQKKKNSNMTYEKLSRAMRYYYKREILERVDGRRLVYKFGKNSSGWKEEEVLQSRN
Summary of the method: as §1

ETV1 = ETV1 (Homo sapiens, UniProt P50549 1-477); details: protein: recombinant; tags: N-terminal GST; dsDNA, one strand shown
ETV1, sequence (P50549 whole entry): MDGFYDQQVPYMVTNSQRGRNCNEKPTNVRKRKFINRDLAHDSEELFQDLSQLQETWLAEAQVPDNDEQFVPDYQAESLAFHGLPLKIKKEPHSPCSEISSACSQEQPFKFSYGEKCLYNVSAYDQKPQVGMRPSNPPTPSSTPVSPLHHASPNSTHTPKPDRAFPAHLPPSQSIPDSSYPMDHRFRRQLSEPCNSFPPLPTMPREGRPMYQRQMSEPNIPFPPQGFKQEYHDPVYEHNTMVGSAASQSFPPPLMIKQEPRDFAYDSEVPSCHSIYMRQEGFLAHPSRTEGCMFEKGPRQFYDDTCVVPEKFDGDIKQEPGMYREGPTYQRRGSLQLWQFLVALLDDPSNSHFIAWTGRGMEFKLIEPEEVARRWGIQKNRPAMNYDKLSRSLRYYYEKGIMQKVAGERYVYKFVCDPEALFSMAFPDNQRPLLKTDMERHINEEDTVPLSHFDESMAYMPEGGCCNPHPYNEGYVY
Summary of the method: as §1

Sequence	binding signal (FLI1)	binding signal (ELK1)	binding signal (GABPA)	binding signal (ERG)	binding signal (ELF1)	binding signal (EHF)	binding signal (SPI1)	binding signal (SPIB)	binding signal (ELK3)	binding signal (FEV)	binding signal (ETV5)	binding signal (HSF1)	binding signal (SPIC)	binding signal (ELF4)	binding signal (ETV2)	binding signal (ELF3)	binding signal (ETV1)
GTTTTC	1.19 fold enrichment (6-mer frequency, TF over GST control)	1.2 fold enrichment (6-mer frequency, TF over GST control)	1.23 fold enrichment (6-mer frequency, TF over GST control)	1.24 fold enrichment (6-mer frequency, TF over GST control)	1.15 fold enrichment (6-mer frequency, TF over GST control)	1.28 fold enrichment (6-mer frequency, TF over GST control)	1.17 fold enrichment (6-mer frequency, TF over GST control)	1.2 fold enrichment (6-mer frequency, TF over GST control)	1.23 fold enrichment (6-mer frequency, TF over GST control)	1.21 fold enrichment (6-mer frequency, TF over GST control)	1.24 fold enrichment (6-mer frequency, TF over GST control)	1.13 fold enrichment (6-mer frequency, TF over GST control)	1.1 fold enrichment (6-mer frequency, TF over GST control)	1.2 fold enrichment (6-mer frequency, TF over GST control)	1.25 fold enrichment (6-mer frequency, TF over GST control)	1.32 fold enrichment (6-mer frequency, TF over GST control)	1.13 fold enrichment (6-mer frequency, TF over GST control)
AACGTA	1.06 fold enrichment (6-mer frequency, TF over GST control)	1.05 fold enrichment (6-mer frequency, TF over GST control)	1.02 fold enrichment (6-mer frequency, TF over GST control)	1.04 fold enrichment (6-mer frequency, TF over GST control)	1.02 fold enrichment (6-mer frequency, TF over GST control)	1.01 fold enrichment (6-mer frequency, TF over GST control)	–	–	1.11 fold enrichment (6-mer frequency, TF over GST control)	–	1.04 fold enrichment (6-mer frequency, TF over GST control)	1.03 fold enrichment (6-mer frequency, TF over GST control)	1.02 fold enrichment (6-mer frequency, TF over GST control)	1.03 fold enrichment (6-mer frequency, TF over GST control)	1.01 fold enrichment (6-mer frequency, TF over GST control)	1.01 fold enrichment (6-mer frequency, TF over GST control)	1.06 fold enrichment (6-mer frequency, TF over GST control)
GCTCTG	1.18 fold enrichment (6-mer frequency, TF over GST control)	1.26 fold enrichment (6-mer frequency, TF over GST control)	1.03 fold enrichment (6-mer frequency, TF over GST control)	1.01 fold enrichment (6-mer frequency, TF over GST control)	1.08 fold enrichment (6-mer frequency, TF over GST control)	1.15 fold enrichment (6-mer frequency, TF over GST control)	1.11 fold enrichment (6-mer frequency, TF over GST control)	1.1 fold enrichment (6-mer frequency, TF over GST control)	–	1.25 fold enrichment (6-mer frequency, TF over GST control)	1.15 fold enrichment (6-mer frequency, TF over GST control)	1.08 fold enrichment (6-mer frequency, TF over GST control)	1.18 fold enrichment (6-mer frequency, TF over GST control)	1.17 fold enrichment (6-mer frequency, TF over GST control)	1 fold enrichment (6-mer frequency, TF over GST control)	1.04 fold enrichment (6-mer frequency, TF over GST control)	1.28 fold enrichment (6-mer frequency, TF over GST control)
